Values joined by “and” are separate entries in the source; they are usually repeats but may differ in a detail not shown here. Identical values can stand only once. Results filed as inconclusive are left out. Some compounds were tested as several samples or in several runs, with calls that do not always agree. Active and inactive are the calls of the source. How the source made its calls, unless noted: active means hit-call score of the fitted dose curve at least 0.9, where 1 is the maximum; inactive means score below 0.9.
Experiments:
[1] = biological target: Glucocorticoid receptor (Homo sapiens) (UniProt P04150); test: ATG_GR_TRANS: Attagene TRANS-FACTORIAL HepG2 Assay for human Glucocorticoid Receptor (GR) (AID 2282978; active means hit-call score of the fitted dose curve at least 0.9, where 1 is the maximum;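 further: activators score as hits since higher reporter transcript over DMSO is fitted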); conditions: HepG2 Attagene TRANS GR reporter, mRNA transcription
Chain of Glucocorticoid receptor (Homo sapiens) (P04150 whole entry, looked up, the tested form may be a part): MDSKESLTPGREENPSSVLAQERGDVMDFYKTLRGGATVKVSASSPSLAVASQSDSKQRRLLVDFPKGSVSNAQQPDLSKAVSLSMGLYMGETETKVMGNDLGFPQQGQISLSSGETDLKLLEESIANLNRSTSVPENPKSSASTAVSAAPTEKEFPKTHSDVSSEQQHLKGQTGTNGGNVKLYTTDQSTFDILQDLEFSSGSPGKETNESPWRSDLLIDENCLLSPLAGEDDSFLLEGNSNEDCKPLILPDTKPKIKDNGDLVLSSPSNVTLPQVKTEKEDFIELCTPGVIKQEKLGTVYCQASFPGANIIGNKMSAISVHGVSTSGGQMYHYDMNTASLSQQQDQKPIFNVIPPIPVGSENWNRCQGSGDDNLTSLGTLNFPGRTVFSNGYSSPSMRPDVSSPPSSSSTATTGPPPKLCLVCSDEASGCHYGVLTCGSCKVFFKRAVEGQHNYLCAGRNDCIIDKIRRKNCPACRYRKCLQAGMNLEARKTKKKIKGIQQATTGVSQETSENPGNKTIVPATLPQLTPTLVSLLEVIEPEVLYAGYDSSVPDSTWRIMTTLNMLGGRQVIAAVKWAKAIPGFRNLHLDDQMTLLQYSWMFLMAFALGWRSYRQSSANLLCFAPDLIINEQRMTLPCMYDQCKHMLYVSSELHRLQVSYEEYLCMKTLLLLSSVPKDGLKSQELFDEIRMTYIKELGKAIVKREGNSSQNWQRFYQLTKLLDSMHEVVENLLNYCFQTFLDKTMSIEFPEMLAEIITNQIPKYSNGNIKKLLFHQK
Outline: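 Measurement of GAL4-UAS-driven reporter mRNA in human HepG2 liver cells 24 h post-dosing, using RT-PCR with fluorescent labelling and capillary electrophoresis; the transfected constructs report exogenous NR-GAL4 chimera activity, fitted upward against DMSO.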

[2] = biological target: Bile acid receptor (Homo sapiens) (UniProt Q96RI1); test: ATG_FXR_TRANS: Attagene TRANS-FACTORIAL HepG2 Assay for Farnesoid X Receptor (FXR) (AID 2282979; active means hit-call score of the fitted dose curve at least 0.9, where 1 is the maximum;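 further: hits raise reporter mRNA above DMSO so AC50 marks FXR activation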); conditions: HepG2 Attagene TRANS FXR-GAL4 reporter transcription
Chain of Bile acid receptor (Homo sapiens) (Q96RI1 whole entry, looked up, the tested form may be a part): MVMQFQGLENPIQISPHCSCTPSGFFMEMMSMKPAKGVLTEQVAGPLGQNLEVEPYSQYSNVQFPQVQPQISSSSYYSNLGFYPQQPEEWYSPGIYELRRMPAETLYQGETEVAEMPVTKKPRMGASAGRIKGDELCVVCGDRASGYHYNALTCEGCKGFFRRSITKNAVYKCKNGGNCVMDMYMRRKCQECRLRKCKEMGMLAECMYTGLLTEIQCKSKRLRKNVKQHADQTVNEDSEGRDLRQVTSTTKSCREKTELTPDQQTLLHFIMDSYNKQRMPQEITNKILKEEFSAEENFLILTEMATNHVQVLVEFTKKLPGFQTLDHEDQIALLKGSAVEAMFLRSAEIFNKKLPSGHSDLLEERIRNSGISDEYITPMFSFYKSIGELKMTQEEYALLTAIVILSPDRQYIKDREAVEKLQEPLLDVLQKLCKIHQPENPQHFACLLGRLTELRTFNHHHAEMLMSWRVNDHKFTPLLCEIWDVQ
Outline: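 Chimeric FXR-GAL4 activity in transiently transfected human HepG2 liver cells is scored as induction of reporter mRNA after 24 h of dosing. Detection uses RT-PCR with fluorescent labelling and capillary electrophoresis, with DMSO serving as baseline.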

[3] = biological target: Oxysterols receptor LXR-beta (Homo sapiens) (UniProt P55055); test: ATG_LXRb_TRANS: Attagene TRANS-FACTORIAL HepG2 Assay for human Liver X Receptor beta (LXRb) (AID 2282981; active means hit-call score of the fitted dose curve at least 0.9, where 1 is the maximum); conditions: HepG2 Attagene TRANS GAL4-LXRb reporter, mRNA
Chain of Oxysterols receptor LXR-beta (Homo sapiens) (P55055 whole entry, looked up, the tested form may be a part): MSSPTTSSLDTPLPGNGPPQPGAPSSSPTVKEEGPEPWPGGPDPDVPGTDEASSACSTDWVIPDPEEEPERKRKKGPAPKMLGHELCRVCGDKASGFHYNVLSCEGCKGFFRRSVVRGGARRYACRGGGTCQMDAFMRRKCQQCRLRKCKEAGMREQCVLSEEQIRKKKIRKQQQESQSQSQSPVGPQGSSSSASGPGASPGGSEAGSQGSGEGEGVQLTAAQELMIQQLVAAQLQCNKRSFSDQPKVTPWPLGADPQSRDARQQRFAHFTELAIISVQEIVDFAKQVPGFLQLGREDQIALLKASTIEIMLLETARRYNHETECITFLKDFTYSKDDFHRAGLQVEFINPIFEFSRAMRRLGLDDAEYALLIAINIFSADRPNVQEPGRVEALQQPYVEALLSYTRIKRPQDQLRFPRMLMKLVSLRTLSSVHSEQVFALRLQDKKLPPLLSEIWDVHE
Outline: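 In this TRANS format, exogenous chimeric NR-Gal4 protein activity, not endogenous factors, drives reporter expression in transfected human HepG2 cells. Exposure lasted 24 h; reporter mRNA was read by fluorescent capillary electrophoresis.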

[4] = biological target: Hepatocyte nuclear factor 4-alpha (Homo sapiens) (UniProt P41235); test: ATG_HNF4a_TRANS: Attagene TRANS-FACTORIAL HepG2 Assay for human Hepatocyte Nuclear Factor 4 alpha (HNF4a) (AID 2282982; active means hit-call score of the fitted dose curve at least 0.9, where 1 is the maximum); conditions: HepG2 HNF4a transactivation reporter, mRNA readout
Chain of Hepatocyte nuclear factor 4-alpha (Homo sapiens) (P41235 whole entry, looked up, the tested form may be a part): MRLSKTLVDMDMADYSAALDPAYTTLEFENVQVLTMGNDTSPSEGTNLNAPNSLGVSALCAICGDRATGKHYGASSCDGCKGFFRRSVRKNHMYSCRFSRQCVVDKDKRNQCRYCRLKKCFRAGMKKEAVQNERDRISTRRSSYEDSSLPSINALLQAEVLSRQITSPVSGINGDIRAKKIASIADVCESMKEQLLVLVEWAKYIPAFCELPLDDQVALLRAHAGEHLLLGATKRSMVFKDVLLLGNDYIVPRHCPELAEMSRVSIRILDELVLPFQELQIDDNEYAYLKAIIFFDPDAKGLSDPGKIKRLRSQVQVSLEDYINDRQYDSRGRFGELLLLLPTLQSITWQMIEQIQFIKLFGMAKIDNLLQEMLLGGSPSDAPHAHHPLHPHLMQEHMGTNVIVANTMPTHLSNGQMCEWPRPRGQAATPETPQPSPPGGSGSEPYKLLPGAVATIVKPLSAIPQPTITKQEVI
Outline: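 Cells used were human HepG2, transiently carrying GAL4-UAS reporter units read out against exogenous NR-GAL4 chimeras. Reporter transcript levels after 24 h dosing were quantified by fluorescent RT-PCR and capillary electrophoresis.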

[5] = ATG_M_06_TRANS: Attagene TRANS-FACTORIAL HepG2 Assay for M06 Transcription Factor (Internal Marker) (AID 2282983; active means hit-call score of the fitted dose curve at least 0.9, where 1 is the maximum); conditions: HepG2 Attagene TRANS M06 internal marker reporter
Outline: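 Measured by capillary electrophoresis of fluorescently labelled RT-PCR products, this endpoint reflects reporter mRNA in HepG2 cells harbouring exogenous NR-GAL4 reporter constructs after 24 h exposure, with DMSO as baseline.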

[6] = biological target: Nuclear receptor subfamily 4 group A member 2 (Homo sapiens) (UniProt P43354); test: ATG_NURR1_TRANS: Attagene TRANS-FACTORIAL HepG2 Assay for human Nuclear Receptor Related Protein 1 (NURR1) (AID 2282985; active means hit-call score of the fitted dose curve at least 0.9, where 1 is the maximum); conditions: HepG2 Attagene TRANS reporter, mRNA readout
Chain of Nuclear receptor subfamily 4 group A member 2 (Homo sapiens) (P43354 whole entry, looked up): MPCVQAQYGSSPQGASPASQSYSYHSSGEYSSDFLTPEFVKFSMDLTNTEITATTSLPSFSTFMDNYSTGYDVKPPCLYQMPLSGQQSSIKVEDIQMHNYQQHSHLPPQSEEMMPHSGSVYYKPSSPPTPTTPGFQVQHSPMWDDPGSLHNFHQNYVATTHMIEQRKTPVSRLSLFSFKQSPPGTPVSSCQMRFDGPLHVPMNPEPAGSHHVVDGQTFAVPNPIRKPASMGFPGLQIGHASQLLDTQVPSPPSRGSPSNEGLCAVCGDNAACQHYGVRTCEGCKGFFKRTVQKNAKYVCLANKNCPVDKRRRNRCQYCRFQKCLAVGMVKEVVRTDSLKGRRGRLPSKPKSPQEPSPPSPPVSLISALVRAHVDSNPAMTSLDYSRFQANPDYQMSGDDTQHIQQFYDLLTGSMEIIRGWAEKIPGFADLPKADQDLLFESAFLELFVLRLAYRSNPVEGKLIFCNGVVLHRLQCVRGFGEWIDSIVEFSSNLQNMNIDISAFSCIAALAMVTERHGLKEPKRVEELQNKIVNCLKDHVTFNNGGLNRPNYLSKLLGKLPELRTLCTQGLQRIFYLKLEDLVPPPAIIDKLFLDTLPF
Outline: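 After 24 h chemical dosing, total RNA from transiently transfected HepG2 cells was reverse-transcribed and reporter cDNA PCR-amplified, FAM-labelled and analysed by capillary electrophoresis. Activity fitted in positive direction, DMSO as negative control.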

[7] = biological target: Transcriptional activator Myb (Homo sapiens) (UniProt P10242); test: ATG_Myb_CIS: Attagene CIS-FACTORIAL HepG2 Assay for human Myeloblastosis (Myb) Proto-Oncogene Transcription Factor (AID 2282986); conditions: HepG2 Attagene CIS-FACTORIAL Myb reporter transcription; actives raise or lower the signal
Chain of Transcriptional activator Myb (Homo sapiens) (P10242 whole entry, looked up): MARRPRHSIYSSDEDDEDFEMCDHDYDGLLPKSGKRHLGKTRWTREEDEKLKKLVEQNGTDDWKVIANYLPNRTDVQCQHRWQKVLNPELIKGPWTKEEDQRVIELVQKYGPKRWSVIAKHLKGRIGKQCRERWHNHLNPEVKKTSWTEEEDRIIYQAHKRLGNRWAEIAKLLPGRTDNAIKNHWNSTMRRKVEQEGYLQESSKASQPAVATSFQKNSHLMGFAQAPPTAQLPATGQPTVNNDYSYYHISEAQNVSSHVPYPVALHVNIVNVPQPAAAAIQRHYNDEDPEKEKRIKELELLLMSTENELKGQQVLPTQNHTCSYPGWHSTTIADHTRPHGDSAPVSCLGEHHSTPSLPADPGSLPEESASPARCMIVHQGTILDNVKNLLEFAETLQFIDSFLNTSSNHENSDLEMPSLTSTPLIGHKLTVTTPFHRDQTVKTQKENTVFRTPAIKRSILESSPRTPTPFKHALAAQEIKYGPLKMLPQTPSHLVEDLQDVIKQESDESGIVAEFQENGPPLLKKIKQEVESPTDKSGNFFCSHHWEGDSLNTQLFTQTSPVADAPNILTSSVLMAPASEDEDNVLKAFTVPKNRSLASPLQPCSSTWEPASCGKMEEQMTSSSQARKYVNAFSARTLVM
Outline: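 Fluorescence signals from capillary electrophoresis of RT-PCR-amplified reporter cDNA give the read-out. Cells: HepG2 transfected with multiple cis-regulated reporter units. Exposure lasts 24 hours; DMSO defines baseline for gain or loss of signal.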

[8] = biological target: Nuclear respiratory factor 1 (Homo sapiens) (UniProt Q16656); test: ATG_NRF1_CIS: Attagene CIS-FACTORIAL HepG2 Assay for human Nuclear Respiratory Factor 1 (NRF1) Orphan Gene (AID 2282987); conditions: HepG2 NRF1 cis-element reporter, Attagene multiplex; actives raise or lower the signal
Chain of Nuclear respiratory factor 1 (Homo sapiens) (Q16656 whole entry, looked up): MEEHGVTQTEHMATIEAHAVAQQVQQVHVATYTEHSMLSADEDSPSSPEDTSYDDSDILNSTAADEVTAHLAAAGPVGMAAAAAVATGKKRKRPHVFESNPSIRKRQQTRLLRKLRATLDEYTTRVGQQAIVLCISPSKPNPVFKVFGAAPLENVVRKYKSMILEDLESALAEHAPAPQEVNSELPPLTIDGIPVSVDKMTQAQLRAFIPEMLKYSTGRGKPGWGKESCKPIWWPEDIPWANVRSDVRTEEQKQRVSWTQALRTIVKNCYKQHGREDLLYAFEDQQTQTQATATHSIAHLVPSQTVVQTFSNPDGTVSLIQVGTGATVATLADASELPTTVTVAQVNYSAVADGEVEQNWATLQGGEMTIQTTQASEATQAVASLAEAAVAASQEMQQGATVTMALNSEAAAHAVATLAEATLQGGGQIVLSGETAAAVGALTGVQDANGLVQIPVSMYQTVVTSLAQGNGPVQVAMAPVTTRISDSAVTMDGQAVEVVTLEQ
Outline: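 Transcriptional reporter readout, one component of a 52-endpoint multiplexed HepG2 panel. Exposure 24 h; mRNA detected via RT-PCR and fluorescent capillary electrophoresis; fitting in both directions against DMSO.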

[9] = ATG_NFI_CIS: Attagene CIS-FACTORIAL HepG2 Assay for human Nuclear Factor I (NFI) (AID 2282989); conditions: HepG2 cis-regulatory reporter, NFI response element transcription; actives raise or lower the signal
Outline: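 Transfected HepG2 liver cells, exposed 24 h, supplied total RNA for oligo(dT) reverse transcription and reporter-specific PCR. Labelled, HpaI-cut fragments were sized by capillary electrophoresis; DMSO set the baseline for bidirectional fitting.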

[10] = biological target: Myc proto-oncogene protein (Homo sapiens) (UniProt P01106); test: ATG_Myc_CIS: Attagene CIS-FACTORIAL HepG2 Assay for human Myelocytomatosis (Myc) Proto-Oncogene Transcription Factor (AID 2282990); conditions: HepG2, Attagene cis-reporter transcription factor activity; actives raise or lower the signal
Chain of Myc proto-oncogene protein (Homo sapiens) (P01106 whole entry, looked up): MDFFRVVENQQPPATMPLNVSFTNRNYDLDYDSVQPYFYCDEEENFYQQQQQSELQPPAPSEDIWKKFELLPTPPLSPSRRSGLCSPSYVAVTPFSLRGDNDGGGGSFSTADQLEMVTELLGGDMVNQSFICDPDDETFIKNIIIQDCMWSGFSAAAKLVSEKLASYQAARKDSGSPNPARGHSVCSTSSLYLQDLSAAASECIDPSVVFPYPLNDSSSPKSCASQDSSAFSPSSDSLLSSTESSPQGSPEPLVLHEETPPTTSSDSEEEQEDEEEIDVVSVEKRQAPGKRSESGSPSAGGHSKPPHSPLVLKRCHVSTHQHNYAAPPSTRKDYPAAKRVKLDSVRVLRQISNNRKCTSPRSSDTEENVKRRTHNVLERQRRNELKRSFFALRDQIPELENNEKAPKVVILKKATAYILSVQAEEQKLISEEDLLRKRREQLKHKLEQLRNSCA
Outline: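 DMSO-normalised, bidirectionally fitted reporter mRNA signal. HepG2 cells transfected with cis reporter constructs, treated 24 h; transcripts detected by RT-PCR, 6-FAM primer extension and CE.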

[11] = ATG_NF_kB_CIS: Attagene CIS-FACTORIAL HepG2 Assay for human Nuclear Factor Kappa B (NF-kB) (AID 2282991); conditions: HepG2 Attagene cis-factorial NF-kB reporter mRNA; actives raise or lower the signal
Outline: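 HepG2, transient multi-reporter transfection, cis promoter elements (endogenous TFs). 24 h exposure. Total RNA → RT → PCR → 6-FAM label → HpaI → CE. Gain/loss vs DMSO.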

[12] = ATG_NRF2_ARE_CIS: Attagene CIS-FACTORIAL HepG2 Assay for human Nuclear Factor Erythroid 2 Related Factor 2 (NFR2) response to Antioxidant Response Elements (ARE) (AID 2282992); conditions: HepG2 Attagene ARE/NRF2 reporter, transcription factor activity; actives raise or lower the signal;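 on AC50: reporter mRNA level measured by RT-PCR and capillary electrophoresis fluorescence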
Outline: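 HepG2 cells transiently transfected with multiplexed cis-regulated reporter transcription units measure endogenous transcription factor activity. Reporter mRNA at 24 h is quantified by RT-PCR, fluorescent labelling and capillary electrophoresis, with bidirectional fitting relative to DMSO.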

[13] = biological target: Cellular tumor antigen p53 (Homo sapiens) (UniProt P04637); test: ATG_p53_CIS: Attagene CIS-FACTORIAL HepG2 Assay for human p53 Transcription Factor (AID 2282994); conditions: HepG2 p53 cis-element reporter, Attagene mRNA; actives raise or lower the signal
Chain of Cellular tumor antigen p53 (Homo sapiens) (P04637 whole entry, looked up): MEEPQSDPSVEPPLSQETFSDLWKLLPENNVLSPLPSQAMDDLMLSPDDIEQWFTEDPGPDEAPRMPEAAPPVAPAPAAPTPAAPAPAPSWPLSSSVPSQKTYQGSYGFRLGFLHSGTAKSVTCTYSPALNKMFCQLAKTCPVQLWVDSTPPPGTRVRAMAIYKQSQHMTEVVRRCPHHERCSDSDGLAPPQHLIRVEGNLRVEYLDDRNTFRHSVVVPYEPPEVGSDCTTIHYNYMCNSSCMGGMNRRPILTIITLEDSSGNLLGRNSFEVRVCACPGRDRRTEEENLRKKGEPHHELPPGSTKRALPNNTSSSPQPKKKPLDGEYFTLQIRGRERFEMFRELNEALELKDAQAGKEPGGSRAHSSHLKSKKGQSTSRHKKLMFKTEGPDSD
Outline: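 HepG2 cells transiently transfected with multiplexed cis-regulated reporter transcription units read endogenous TF activity. After 24 h compound exposure, reporter mRNA was quantified by RT-PCR, fluorescent labelling, HpaI digestion and capillary electrophoresis; bidirectional fits versus DMSO baseline.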

[14] = biological target: Estrogen-related receptor gamma (Homo sapiens) (UniProt P62508); test: ATG_ERRg_TRANS: Attagene TRANS-FACTORIAL HepG2 Assay for human Estrogen-Related Receptor gamma (ERRg) (AID 2282977; active means hit-call score of the fitted dose curve at least 0.9, where 1 is the maximum;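 further: hits increase reporter signal over DMSO so potencies reflect activators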); conditions: HepG2 Attagene TRANS reporter, ERRg transactivation
Outline: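 Transfect HepG2 with multiple GAL4-UAS reporter transcription units; dose chemicals 24 h; isolate RNA, reverse-transcribe with oligo(dT), PCR-amplify, label with 6-FAM, digest with HpaI; size fragments by capillary electrophoresis. DMSO serves as negative control.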

[15] = ATG_M_32_TRANS: Attagene TRANS-FACTORIAL HepG2 Assay for M32 Transcription Factor (Internal Marker) (AID 2282984; active means hit-call score of the fitted dose curve at least 0.9, where 1 is the maximum;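 further: transcript level of a background control reporter unit measured by RT-PCR and capillary electrophoresis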); conditions: HepG2 Attagene TRANS M32 internal marker reporter
Outline: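 Human hepatoma HepG2, transient MRTU transfection, 24 h treatment. RNA → RT-PCR → fluorescent primer extension → HpaI digest (2 h, 37 C) → CE. Positive-direction fit vs DMSO.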

[16] = BSK_3C_TissueFactor: BioMAP Diversity Plus: 3C Assay for Tissue Factor Biomarker Activity (AID 2282997); conditions: BioMAP 3C HUVEC, tissue factor biomarker readout; actives raise or lower the signal
Outline: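 Values derive from bidirectional curve fitting against DMSO of Tissue Factor ELISA signals, taken 24 h after dosing primary human umbilical vein endothelial cells.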

[17] = BSK_3C_VCAM1: BioMAP Diversity Plus: 3C Assay for Vascular cell adhesion molecule 1 (VCAM1) Biomarker Activity (AID 2282999); conditions: BioMAP 3C HUVEC, VCAM1 ELISA, cytokine-stimulated; actives raise or lower the signal
Outline: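 Human umbilical vein endothelial cells were dosed with compound for 24 h, after which cell-surface VCAM-1 was quantified by ELISA. Bidirectional curve fitting used DMSO as negative control and activity baseline.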

[18] = biological target: Oxysterols receptor LXR-alpha (Homo sapiens) (UniProt Q13133); test: ATG_LXRa_TRANS: Attagene TRANS-FACTORIAL HepG2 Assay for human Liver X Receptor alpha (LXRa) (AID 2282980; active means hit-call score of the fitted dose curve at least 0.9, where 1 is the maximum); conditions: HepG2 Attagene TRANS reporter, LXRa transactivation
Outline: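 Transient HepG2 transfectants, 24 h dosing, RT-PCR/CE mRNA reporter quantitation; gain-of-signal vs DMSO.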

[19] = ATG_Oct_MLP_CIS: Attagene CIS-FACTORIAL HepG2 Assay for human Octamer-Binding Transcription Factor (Oct) (AID 2282993); conditions: HepG2 Attagene cis-factorial Oct reporter, mRNA; actives raise or lower the signal
Outline: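 Using HepG2 cells bearing transfected cis-reporter constructs, mRNA induction was read after 24 h by fluorescent RT-PCR and capillary electrophoresis, with DMSO defining baseline for gain- or loss-of-signal fits.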

Measured: AC50

CC(C)(O)CCc1ccccc1
not listed: [14] | [15] | [16] | [17] | [18] | [19]
inactive: all other assays above

CC(C)Cc1ccc(C(C)C(=O)O)cc1 (centres undefined)
not listed: [1] | [2] | [3] | [5] | [8] | [18] | [19]
inactive: all other assays above

O=C(c1ccc(OCCN2CCCCC2)cc1)c1c(-c2ccc(O)cc2)sc2cc(O)ccc12
inactive: [1] | [18] | [3] | [4] | [5] | [15] | [6] | [7] | [8] | [9] | [10] | [11] | [12]
active: [7] 18.5 µM | [8] 19.6 µM and 17.7 µM | [9] 8.99 µM and 16.7 µM | [12] 6.44 µM [middle of 4 runs] | [16] 34.6 µM | [17] 35.4 µM

CC(=O)c1ccc2ccccc2c1
inactive: [1] | [2] | [6] | [7] | [8] | [9] | [10] | [12] | [19] | [13]

NC(=O)c1cccnc1
not listed: [3] | [5] | [11] | [14] | [16] | [17] | [18]
inactive: all other assays above

CC(=O)c1ccc(O)cc1
not listed: [3] | [5] | [6] | [14] | [16] | [17]
inactive: all other assays above

CCC(C)(CCCC(C)C)OC(C)=O (centres undefined)
not listed: [3] | [6] | [11] | [13] | [14] | [16] | [17] | [18]
inactive: all other assays above

CCC=C(C)C=O
not listed: [5] | [13] | [14] | [16] | [17] | [18]
inactive: all other assays above

CCCc1ccc(O)cc1
active: [12] 36 µM
not listed: [4] | [5] | [14] | [15] | [16] | [17] | [18]
inactive: all other assays above

C=C1CC[C@H]2O[C@]2(C)CC[C@@H]2[C@@H]1CC2(C)C
not listed: [4] | [5] | [8] | [14] | [16] | [17]
inactive: all other assays above

CC(=O)CC(=O)N(C)C
not listed: [5] | [8] | [11] | [14] | [16] | [17] | [18]
inactive: all other assays above

CC=CC(=O)C1=C(C)C=CCC1(C)C
not listed: [5] | [13] | [14] | [15]
inactive: all other assays above

NC(N)=NC(N)=NCCc1ccccc1
active: [12] 6.3 µM
not listed: [2] | [5] | [6] | [14] | [15] | [16] | [17]
inactive: all other assays above

CCCCCCOC(C)=O
not listed: [13] | [14] | [16] | [17] | [18]
inactive: all other assays above

CC(O)CN (centres undefined)
not listed: [2] | [5] | [13] | [14] | [16] | [17]
inactive: all other assays above

C=C(C)C(N)=O
not listed: [1] | [2] | [3] | [5] | [6] | [8] | [15] | [18]
inactive: all other assays above

OC[C@H]1O[C@@H](O[C@H]2[C@H](O)[C@@H](O)[C@H](O)O[C@@H]2CO)[C@H](O)[C@@H](O)[C@H]1O
not listed: [3] | [4] | [5] | [14] | [15] | [16] | [17] | [19]
inactive: all other assays above

O=S(=O)(O)c1cc(S(=O)(=O)O)c2c(N=Nc3ccccc3)c(O)ccc2c1
not listed: [4] | [6] | [14] | [15] | [16] | [17] | [18] | [19]
inactive: all other assays above

C=C/C(C)=C/C/C=C(\C)CCC=C(C)C
active: [11] 100 µM | [12] 67.1 µM
not listed: [3] | [4] | [5] | [14] | [16] | [17] | [18]
inactive: all other assays above
